FXN GAA850 act = increases GAA850 frataxin promoter reporter activity. AID 540364. hit rate 0.56% among 360,000. activation, % at 6 µM. HEK293 lucGAA850 FXN promoter luciferase reporter, 24 h; percent of 10 µM SAHA response;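 active means activation above the average of all compounds screened plus 3 SD, cutoff fixed separately per campaign, cut at about 7.5% in these data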
SMARCA2 act = increases SMARCA2 function in MMTV reporter cells | MG213 cells, MMTV-luciferase reporter, dexamethasone, overnight | activation, % at 9.1 µM | hit rate 1% among 370,000; in the data active means activation above about 7.8%
Gli-Sufu antag = blocks Gli-Sufu signaling in a luciferase reporter; inhibition, % at 5 µM; hit rate 0.74% among 340,000; Sufu-KO-LIGHT fibroblasts, Gli luciferase reporter luminescence;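 active means inhibition above about 55%, limit read from the data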
NR2F2 inh = inhibitors of human COUP-TFII (NR2F2); HEK293T NGFI-A luciferase reporter, luminescence; inhibition, % at 8.6 µM; hit rate 0.7% among 370,000; AID 686940;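 active means inhibition above a per-plate cutoff, mean inhibition of test wells between control levels plus 3 SD, cut at about 38% in these data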;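 further: cells cotransfected with COUP-TFII expression vector driving the NGFI-A reporter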
Target sequence (P24468 whole entry, looked up): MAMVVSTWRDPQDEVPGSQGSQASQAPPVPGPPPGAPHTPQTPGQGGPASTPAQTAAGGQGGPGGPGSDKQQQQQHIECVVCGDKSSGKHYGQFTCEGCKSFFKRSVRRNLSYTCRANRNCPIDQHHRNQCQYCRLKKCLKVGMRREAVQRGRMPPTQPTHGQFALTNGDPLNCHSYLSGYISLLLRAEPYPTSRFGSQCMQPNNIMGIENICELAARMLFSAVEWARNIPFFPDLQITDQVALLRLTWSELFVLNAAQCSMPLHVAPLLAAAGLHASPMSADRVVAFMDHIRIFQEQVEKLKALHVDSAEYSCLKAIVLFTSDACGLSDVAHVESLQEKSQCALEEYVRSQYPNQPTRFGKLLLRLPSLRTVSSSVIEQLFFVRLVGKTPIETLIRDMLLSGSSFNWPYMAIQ
GalR3 antag = antagonists of human GalR3 | O60755 | HEK293 GalR3-CNG cAMP membrane potential fluorescence; galR3 body fused to GalR1 C-terminus | inhibition, % at 3 µM | hit rate 0.44% among 360,000 | AID 651719;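 active means inhibition above the screen-wide average plus 3 SD, cut at about 13% in these data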;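 further: forskolin and galanin both at EC90 stimulate the cells; cAMP rise reported by CNG channel membrane potential dye signal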
H9c2 protect = protects H9c2 cardiomyocytes from peroxide injury | protection from H2O2 cell death, % at 20 µM | H2O2 injury protection, ATPLite, 2 h | AID 588492 | hit rate 0.63% among 360,000;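 active means compounds giving at least 50% protection of heart cells from peroxide-induced death in the single-dose screen, raw or plate-pattern-corrected value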
GAA30 FXN cntr = activates GAA30 frataxin promoter, counter-screen for GAA850 activators | hit rate 66% among 1,900 | HEK293 lucGAA30 FXN promoter luciferase, 24 h; DMSO = 0%, 5 µM ipriflavone = 100% | activation, % at 6 µM | shares compounds with FXN GAA850 act | AID 588350;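 active means mean activation above the mean of solvent-only control wells plus 3 SD, cut at about 22% in these data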;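 further: counterscreen of GAA850 promoter hits where activity marks nonselective or luminescence artifacts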
FXN GAA850 conf = confirmation of GAA850 frataxin (FXN) promoter activators; shares compounds with FXN GAA850 act; HEK293 lucGAA850 FXN promoter luciferase reporter, 24 h; 100% = activation by SAHA; activation, % at 6 µM; hit rate 86% among 1,900; AID 588351;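 active means mean activation above a set limit taken from the primary screen, cut at about 8% in these data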
Hits are given with their value; . = inactive; / = not tested or not shown. Hits are enriched below; roughly 3.4% of the tested compounds scored in any of these assays.

SMILES	FXN GAA850 act	SMARCA2 act	Gli-Sufu antag	NR2F2 inh	GalR3 antag	H9c2 protect	GAA30 FXN cntr	FXN GAA850 conf
O=C(NC1CCCCC1)OC1CC2CC1[C@H]1CCCCN1C2=O (stereo partly drawn)	/	.	/	.	.	/	/	/
CCc1cccc(CC)c1NC(=O)COC(=O)c1ccc2c(c1)S(=O)(=O)c1ccccc1C2=O	14.2	.	.	.	.	.	25.7	.
CN(C)S(=O)(=O)c1ccc2c(c1)c(=O)c(C(=O)N1CCOCC1)cn2C	9.8	.	.	.	.	.	.	13
CC(=O)Nc1cccc(NC(=O)c2cc(-c3ccccn3)nc3ccc(Cl)cc23)c1	.	.	.	.	.	.	/	/
COc1ncnc2sc(-c3ccccc3)cc12	9.0	.	.	.	.	.	106.0	36.9
CC(C)(C)c1ccc(Cn2nnc3c(=O)[nH]c(C4CCCN(C(=O)Cc5cccs5)C4)nc32)cc1 (stereo not drawn)	.	.	.	.	.	.	/	/
CN1C(=O)c2cc(NC(=O)Nc3ccccc3)ccc2OC[C@H]2O[C@@H](CC(=O)NC3CCC3)CC[C@@H]21	/	.	/	.	/	/	/	/
O=C(NCc1ccccc1)c1nc(S(=O)(=O)Cc2ccccc2)ncc1Cl	17.5	.	.	.	.	.	.	28.1
COc1ccc(C(=O)CSc2ccc(-c3ccccc3)nn2)cc1	.	.	.	.	.	.	/	/
COc1ccc(OCC(=O)Nc2ccc3oc(-c4ccncc4)nc3c2)cc1	.	.	.	.	.	.	/	/
Cc1nnc(SCC(=O)c2cc(C)n(-c3ccc4c(c3)OCO4)c2C)s1	11.0	.	.	.	.	.	66.2	26.4
CCC/C=C/c1ccc(CN2C(C(C)C)C(=O)N(Cc3cn(CC4CCCCC4)nn3)CCS2(=O)=O)cc1 (stereo not drawn)	7.9	.	/	.	.	.	.	.
CN(C)c1ccc(O)c2c1CC1CC3C(N(C)C)C(=O)C(C(N)=O)=C(O)[C@@]3(O)C(=O)C1=C2O (stereo partly drawn)	25	.	.	.	/	.	24	.
CCOC(=O)C1=C(O)/C(=C/c2cc(OC)c(OC)c(OC)c2)SC1=Nc1ccc(OC)cc1	9.6	.	.	.	.	.	.	10.9
CC(C)c1nnc(NC(=O)c2nc(S(=O)(=O)Cc3ccccc3F)ncc2Cl)s1	/	.	.	.	.	/	/	/
O=C(CO)C(O)C(O)C(O)CO (stereo not drawn)	.	.	.	.	.	.	/	/
